Experimental findings from PubChem BioAssay (Tox21) are described below.

The nature of test [1]: Nuclear factor erythroid 2-related factor 2/antioxidant responsive element (Nrf2/ARE) small molecule agonists: qHTS cell viability counter screen in human keratinocytes (AID 1919968; active = well fitted curve in the direction sought with a large enough effect in the repeat runs; an effect the other way counts as inactive or inconclusive; also: nearly all actives have a fitted effect of over 55% in size; also: potency is read from the fitted curve at half-maximal effect). In short, it runs like this:
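Seed 1,500 KeratinoSens cells per well, then incubate 5 h at 37 C/5% CO2. Add compounds in DMSO and incubate 23 h. Add CellTiter-Fluor, wait 1 h and read fluorescence.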

Test [2] in a line: Nuclear factor erythroid 2-related factor 2/antioxidant responsive element (Nrf2/ARE) small molecule agonists: luciferase reporter gene qHTS assay in human keratinocytes (AID 1919969; also: nearly all actives have a fitted effect of over 35% in size; also: potency is read from the fitted curve at half-maximal effect). (In general: Reporter assays use an easily measured gene product as a stand-in for the process of interest.)
Test [3] deals with Gonadotropin-releasing hormone receptor (Homo sapiens) (UniProt P30968). Description: Human gonadotropin-releasing hormone receptor (GnRHR) small molecule agonists, calcium flux assay in GnRHR-HEK293 cells (AID 1920063). Also: nearly all actives have a fitted effect of over 35% in size. An outline of the steps: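 Cells: HEK293 stably expressing human GnRHR. Steps: overnight (18 h) culture, 1 h calcium dye loading at 37 C, compound addition, kinetic fluorescence read at 480/540 nm. Each compound tested at 15 concentrations in triplicate.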
Background: Calcium assays in cells follow changes in intracellular calcium, usually with a dye or a luminescent sensor.

Test [4] deals with KiSS-1 receptor (Homo sapiens) (UniProt Q969F8). Description: Human kisspeptin (KISS1R) small molecule agonists, calcium flux assay in KISS1R-HEK293 cells (AID 1920064; active = well fitted curve in the direction sought with a large enough effect in the repeat runs; an effect the other way counts as inactive or inconclusive). An outline of the steps: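 Cells plated and incubated 18 h; dye added, 1 h at 37 C; compounds in DMSO pinned in; signal read at 480/540 nm every second for 3 min. Each compound tested at 15 concentrations in triplicate.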

The nature of test [5]: G protein-coupled receptor (GPCR) small molecule agonists, calcium flux assay: HEK293 wild type cell line counter screen (AID 1920065). An outline of the steps: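 Counter-screen of the Tox21 10K library for non-specific calcium release: dye-loaded cells received compounds in DMSO and were monitored by kinetic fluorescence (480/540 nm, 3 min). Fifteen concentrations, run in triplicate.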

Test [6] is described as follows: p53 small molecule agonists, cell-based qHTS assay with human liver microsomes (AID 1963577).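 Also: p53 response element beta-lactamase reporter cells with liver microsomes plus NADPH.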 An outline of the steps: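 With metabolic activation: human liver microsomes (0.5 mg/mL final) plus NADPH (0.5 mg/mL final) added alongside compounds to p53RE-bla cells; 16 h 37 C exposure; beta-lactamase read by LiveBLAzer fluorescence.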
In general terms: qHTS replaces the single test concentration by a dilution series.

Test [7] in a line: p53 small molecule agonists, cell-based qHTS assay with rat liver microsomes (AID 1963578). In short, it runs like this:
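Metabolic activation by rat liver microsomes and NADPH, each 0.5 mg/mL final, added right after compounds to p53RE-bla reporter cells (4,000/well, plated 5 h earlier). 16 h at 37 C, then LiveBLAzer substrate for 2 h at room temperature in the dark; fluorescence read-out.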

A short description of test [8]: p53 small molecule agonists, cell-based qHTS assay with human liver microsomes: qHTS cell viability counter screen (AID 1963579). Also: nearly all actives have a fitted effect of over 45% in size. An outline of the steps:
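Metabolic activation used human liver microsomes and NADPH, both 0.5 mg/mL final, over 16 hours at 37 C on p53RE-bla cells (4,000/well). Cytotoxicity measured by CellTiter-Glo luminescence, 30 min at room temperature.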

Test [9] can be described thus: p53 small molecule agonists, cell-based qHTS assay with rat liver microsomes: qHTS cell viability counter screen (AID 1963580). Also: nearly all actives have a fitted effect of over 45% in size. Also: potency is read from the fitted curve at half-maximal effect. In short, it runs like this:
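In HCT-116 cells carrying a p53 response element-bla reporter, compounds were metabolically activated in situ by rat liver microsomes with NADPH over 16 h. Cell ATP content then served as the cytotoxicity measure.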

Test [10] is described as follows: p53 small molecule agonists, cell-based qHTS assay: qHTS cell viability counter screen (AID 1963581). Also: nearly all actives have a fitted effect of over 45% in size. In short, it runs like this: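 Cells: HCT-116 with p53 response element-driven beta-lactamase. Treatment: 16 h, 37 C, compounds in DMSO. Read: CellTiter-Glo luminescence after 30 min RT.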
Test [11] can be described thus: p53 small molecule agonists, cell-based qHTS assay (AID 1963582; active = well fitted activation curve with a large enough effect in the signal ratio in the repeat runs, not every such curve was filed as active; the % refers to the signal ratio). In short, it runs like this:
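Quantitative HTS in p53RE-bla cells: after a 5 h settling period, compounds delivered in DMSO were left on cells for 16 h at 37 C, and reporter induction was measured as fluorescence following 2 h substrate loading.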

The target of test [12] is 5-hydroxytryptamine receptor 2A (Homo sapiens) (UniProt P28223). Description: 5-hydroxytryptamine receptor 2A (HTR2A) small molecule antagonists, cell-based qHTS assay (AID 1963586). Also: nearly all actives have a fitted effect of over 45% in size. In short, it runs like this:
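Antagonist-mode intracellular calcium assay: DOI (4 nM) added after 5 min compound pre-incubation at room temperature to dye-loaded HTR2A-CHO cells. Fluorescence followed for 3 min, sampled every second.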

Test [13] shares this target. Description: 5-hydroxytryptamine receptor 2A (HTR2A) small molecule agonists, cell-based qHTS assay (AID 1963587). Also: nearly all actives have a fitted effect of over 30% in size. An outline of the steps: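 HTR2A-CHO cells, plated 18 h at 37 C/5% CO2, dye-loaded 1 h at 37 C; compounds in DMSO added by pin tool (agonist mode). Intracellular calcium flux read as kinetic fluorescence on FDSS over 2 min at 1 s intervals.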
The target of test [14] is Muscarinic acetylcholine receptor M1 (Homo sapiens) (UniProt P11229). Description: Cholinergic receptor muscarinic 1 (CHRM1) small molecule antagonists, cell-based qHTS assay (AID 1963588). Also: nearly all actives have a fitted effect of over 40% in size. Also: potency is read from the fitted curve at half-maximal effect. An outline of the steps: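 CHRM1-CHO calcium-flux assay, antagonist mode. Cells were seeded 18 h, dye-loaded 1 h at 37 C and given compound for 5 min at RT, then acetylcholine was added at 50nM. FDSS fluorescence was read 3 min; 15 concentrations, three runs.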

Test [15] shares this target. As to the kind of experiment: Cholinergic receptor muscarinic 1 (CHRM1) small molecule agonists, cell-based qHTS assay (AID 1963589). Also: nearly all actives have a fitted effect of over 35% in size. In short, it runs like this: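 Agonist-mode qHTS in CHO cells stably carrying human muscarinic M1. Intracellular calcium is tracked by fluorescence every second after compound transfer; each compound runs at 15 concentrations in three independent runs.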

Test [16] in a line: cAMP Responsive Elements (CRE) small molecule agonists, cell-based qHTS assay (AID 1963590). In short, it runs like this:
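Agonist mode qHTS in CRE-bla HEK 293T cells: compounds dosed from DMSO for 3 h at 37 C/5% CO2, followed by LiveBLAzer B/G FRET substrate for 2 h at room temperature.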

Test [17] is described as follows: cAMP Responsive Elements (CRE) small molecule antagonists, cell-based qHTS assay (AID 1963591; active = well fitted inhibition curve with a large enough effect in the signal ratio in the repeat runs, not every such curve was filed as active; the % refers to the signal ratio). In short, it runs like this:
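Antagonist mode: test compounds are co-incubated with the adenylyl cyclase activator NKH477 (0.25 uM final) on CRE-bla HEK293T cells for 3 h at 37 °C, followed by LiveBLAzer substrate loading.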

Test [18] deals with Beta-2 adrenergic receptor (Homo sapiens) (UniProt P07550). As to the kind of experiment: Adrenergic beta2 receptor (ADRB2) small molecule antagonists, cell-based qHTS assay (AID 1963592). Also: series mostly up to about 92 µM; nearly all actives have a fitted effect of over 50% in size. An outline of the steps:
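Cells (CHO, stable ADRB2 overexpression) incubated 18-20hr at 37C; compounds added from DMSO; agonist mix (1nM isoproterenol, 100uM IBMX, 25uM Ro-20-1724) added; 0.5hr RT; d2-cAMP and anti-cAMP-cryptate added; 1hr RT; 665/615 nm read.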

Test [19] has as its target D(2) dopamine receptor (Homo sapiens) (UniProt P14416). Description: Dopamine D2 receptor (DRD2) small molecule agonists, cell-based qHTS assay (AID 1963594). Also: nearly all actives have a fitted effect of over 35% in size. In short, it runs like this: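 HEK293 cells stably expressing DRD2 were cultured 24 h at 37 C, then given Ro20-1724 (0.1 mM final) and compounds for 10 min at room temperature. NKH477 (200nM) was then added for 30 min. cAMP was read by HTRF.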

Test [20] shares this target. As to the kind of experiment: Dopamine D2 receptor (DRD2) small molecule antagonists, cell-based qHTS assay (AID 1963595; active = well fitted inhibition curve with a large enough effect in the signal ratio in the repeat runs, with a control signal flat; the % refers to the signal ratio). An outline of the steps: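 DRD2-HEK293; 0.1 mM Ro20-1724; cpd 10 min RT; NKH477 200 nM + quinpirole 12 nM, 30 min RT; HTRF cAMP (cAMP-d2/anti-cAMP cryptate), 665/620 nm ratio after 1 h.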

Each structure is given as a SMILES string. Inconclusive results are not listed. Where a structure was tested more than once in an assay, its records may differ in their call. Activity calls are given as the source filed them. Unless noted, calls follow the shape of the full dose curve.

Sequence of KiSS-1 receptor (Homo sapiens) (Q969F8 whole entry, looked up): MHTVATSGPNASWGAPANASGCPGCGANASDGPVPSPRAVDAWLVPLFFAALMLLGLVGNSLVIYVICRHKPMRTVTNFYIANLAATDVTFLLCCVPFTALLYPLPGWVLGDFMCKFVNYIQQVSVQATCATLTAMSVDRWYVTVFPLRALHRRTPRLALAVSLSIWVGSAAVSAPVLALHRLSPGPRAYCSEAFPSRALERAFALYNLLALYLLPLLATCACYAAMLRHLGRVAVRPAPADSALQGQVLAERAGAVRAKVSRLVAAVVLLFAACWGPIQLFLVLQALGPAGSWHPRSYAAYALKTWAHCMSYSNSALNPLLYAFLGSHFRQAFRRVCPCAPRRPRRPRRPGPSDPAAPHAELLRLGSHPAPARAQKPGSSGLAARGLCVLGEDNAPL
Sequence of 5-hydroxytryptamine receptor 2A (Homo sapiens) (P28223 whole entry, looked up): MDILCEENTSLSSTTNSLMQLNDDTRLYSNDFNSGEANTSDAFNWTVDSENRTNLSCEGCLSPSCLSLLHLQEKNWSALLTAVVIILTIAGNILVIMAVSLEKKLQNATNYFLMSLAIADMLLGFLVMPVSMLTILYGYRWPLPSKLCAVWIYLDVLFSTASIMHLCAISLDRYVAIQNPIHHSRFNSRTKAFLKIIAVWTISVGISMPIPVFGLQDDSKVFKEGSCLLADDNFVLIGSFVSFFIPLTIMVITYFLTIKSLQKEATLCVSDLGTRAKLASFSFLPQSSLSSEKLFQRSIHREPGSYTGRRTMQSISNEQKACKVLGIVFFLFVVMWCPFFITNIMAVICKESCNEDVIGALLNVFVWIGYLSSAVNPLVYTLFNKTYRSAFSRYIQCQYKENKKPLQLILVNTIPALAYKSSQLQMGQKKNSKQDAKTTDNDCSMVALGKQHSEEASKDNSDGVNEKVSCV
Sequence of Muscarinic acetylcholine receptor M1 (Homo sapiens) (P11229 whole entry, looked up): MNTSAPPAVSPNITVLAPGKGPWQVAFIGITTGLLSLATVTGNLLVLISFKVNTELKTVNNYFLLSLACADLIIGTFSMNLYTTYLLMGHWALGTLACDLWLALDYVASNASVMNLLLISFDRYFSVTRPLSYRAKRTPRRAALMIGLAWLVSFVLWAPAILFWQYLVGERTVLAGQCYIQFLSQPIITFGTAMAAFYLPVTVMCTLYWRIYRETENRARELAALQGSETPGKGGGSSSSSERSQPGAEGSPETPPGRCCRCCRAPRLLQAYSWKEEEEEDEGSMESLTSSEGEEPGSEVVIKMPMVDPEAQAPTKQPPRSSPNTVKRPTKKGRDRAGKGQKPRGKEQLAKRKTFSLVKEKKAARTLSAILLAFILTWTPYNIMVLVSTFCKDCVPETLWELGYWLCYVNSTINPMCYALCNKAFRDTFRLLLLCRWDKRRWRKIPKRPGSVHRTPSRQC
Sequence of Beta-2 adrenergic receptor (Homo sapiens) (P07550 whole entry, looked up): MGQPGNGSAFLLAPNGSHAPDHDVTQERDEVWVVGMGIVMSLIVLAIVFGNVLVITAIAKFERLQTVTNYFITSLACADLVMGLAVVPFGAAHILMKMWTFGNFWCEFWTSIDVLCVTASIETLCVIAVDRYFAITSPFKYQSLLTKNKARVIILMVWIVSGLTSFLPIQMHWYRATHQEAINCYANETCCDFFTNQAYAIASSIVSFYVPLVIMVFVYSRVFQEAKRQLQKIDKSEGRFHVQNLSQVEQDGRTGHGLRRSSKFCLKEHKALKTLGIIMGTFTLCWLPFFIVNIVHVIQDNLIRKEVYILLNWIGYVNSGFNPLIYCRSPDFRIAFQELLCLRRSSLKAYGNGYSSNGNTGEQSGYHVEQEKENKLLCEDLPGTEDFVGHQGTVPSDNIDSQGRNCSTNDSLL
Sequence of D(2) dopamine receptor (Homo sapiens) (P14416 whole entry, looked up): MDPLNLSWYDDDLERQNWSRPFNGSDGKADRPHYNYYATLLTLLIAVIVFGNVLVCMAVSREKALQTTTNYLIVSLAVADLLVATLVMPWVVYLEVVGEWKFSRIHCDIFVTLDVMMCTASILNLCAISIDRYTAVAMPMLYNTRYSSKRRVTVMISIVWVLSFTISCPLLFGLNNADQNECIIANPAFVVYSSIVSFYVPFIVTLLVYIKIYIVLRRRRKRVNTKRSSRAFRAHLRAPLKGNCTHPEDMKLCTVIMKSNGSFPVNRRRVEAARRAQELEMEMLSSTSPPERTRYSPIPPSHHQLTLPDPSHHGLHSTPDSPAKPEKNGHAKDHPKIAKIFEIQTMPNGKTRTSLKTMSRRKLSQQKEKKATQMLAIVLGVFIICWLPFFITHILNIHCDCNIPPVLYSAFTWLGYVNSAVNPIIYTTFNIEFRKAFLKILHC
Sequence of Gonadotropin-releasing hormone receptor (Homo sapiens) (P30968 whole entry, looked up): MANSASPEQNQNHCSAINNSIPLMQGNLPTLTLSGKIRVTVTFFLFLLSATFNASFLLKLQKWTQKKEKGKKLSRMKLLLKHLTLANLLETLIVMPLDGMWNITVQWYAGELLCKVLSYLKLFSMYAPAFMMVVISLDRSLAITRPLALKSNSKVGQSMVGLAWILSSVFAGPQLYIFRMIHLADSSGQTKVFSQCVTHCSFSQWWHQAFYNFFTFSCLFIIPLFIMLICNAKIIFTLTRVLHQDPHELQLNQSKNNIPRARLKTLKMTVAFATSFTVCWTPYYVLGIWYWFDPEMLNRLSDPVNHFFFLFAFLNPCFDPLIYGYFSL

Regarding `Cc1ccc([N+](=O)[O-])c(C)c1`, the Potency is 2.43 µM (active) and inactive in [1]; 1.93 µM (active) and inactive in [2]; 18.2 µM (active) and inactive in test [9]. Besides, the Potency entry in test [3], in test [4], in test [5], in test [6], in test [7] and in test [8] was “inactive” in each case. Also, the Potency entry in [10], in test [11], in test [12], in test [13], in [14] and in test [15] was “inactive” throughout. For the same compound, the Potency result in test [16], in test [17], in test [18], in test [19] and in test [20] was “inactive” in each case.
With `O=C(O)c1cccc([N+](=O)[O-])c1`, the Potency entry in [1], in [2], in test [3], in test [4], in test [5] and in [6] was “inactive” each time. In addition, the Potency entry in test [7], in test [8], in test [9], in test [10], in test [11] and in [12] was “inactive” throughout. The Potency result in test [13], in test [14], in [15], in [16], in [17] and in test [18] was “inactive” in each case. In addition, the Potency result in test [19] and in test [20] was “inactive” throughout.
Take `CCc1ccc(O)cc1`: the Potency result in [1], in test [2], in [3], in test [4], in [5] and in [6] was “inactive” each time. Also, the Potency result in test [7], in [8], in [9], in test [10], in test [11] and in [12] was “inactive” throughout. Further, the Potency result in test [13], in [14], in [15], in test [16], in [17] and in test [18] was “inactive” throughout. Also, the Potency result in test [19] and in test [20] was “inactive” in each case.
As for `CC1(C)CC(N=C=O)CC(C)(CN=C=O)C1` (stereo not given), the Potency entry in test [1], in [2], in test [3], in test [4], in test [5] and in [6] was “inactive” in each case. The Potency entry in test [7], in [8], in test [9], in [10], in [11] and in test [12] was “inactive” each time. The Potency result in test [13], in test [15], in [16], in test [17], in test [18] and in test [19] was “inactive” each time. Besides, in [20], the Potency result is “inactive”. For the same compound, the Potency in test [14] is 17 µM (active).
Regarding `O=C(O)Cc1cccc2ccccc12`, the Potency result in test [1], in test [2], in test [3], in [4], in test [5] and in test [6] was “inactive” in each case. For the same compound, the Potency result in [7], in test [8], in test [9], in test [10], in test [11] and in [12] was “inactive” throughout. Also, the Potency result in test [13], in test [14], in test [15], in test [16], in test [17] and in [18] was “inactive” throughout. Further, the Potency result in test [19] and in test [20] was “inactive” in each case.
Regarding `CC[Si](OC(C)=O)(OC(C)=O)OC(C)=O`, the Potency entry in test [1], in test [2], in [3], in test [4], in test [5] and in [6] was “inactive” in each case. Also, the Potency entry in test [7], in [8], in test [9], in test [10], in test [11] and in test [12] was “inactive” in each case. In addition, the Potency result in test [13], in [14], in test [15], in [16], in test [17] and in test [18] was “inactive” each time. Moreover, the Potency entry in test [19] and in test [20] was “inactive” each time.
Turning to `CC(CCl)OP(=O)(OC(C)CCl)OC(C)CCl` (stereo not given), the Potency entry in test [1], in test [2], in test [3], in [4], in test [5] and in [6] was “inactive” each time. The Potency entry in [7], in test [8], in test [9], in [10], in test [11] and in test [12] was “inactive” in each case. Besides, the Potency result in [13], in [14], in test [15], in test [16], in test [17] and in test [18] was “inactive” each time. Further, the Potency entry in test [19] and in test [20] was “inactive” throughout.
